From PubChem BioAssay come the findings set out here.

Assay [1] is described as follows: inhibitors of TNFa-induced NFkB p65 translocation, primary screen, imaging, HUVEC, MLSMR starter and 10KST1 sets (AID 438;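 active means inhibition above 20% together with a positive visual image hit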;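 further: compound added about 3h40 before a 20 min TNFalpha stimulation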;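 on inhibition: signal is the nuclear over cytoplasmic p65 intensity ratio per well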). The following applies: HUVEC TNFa-induced p65 nuclear translocation; cell count: measured here: nuclei count (cytotoxicity indicator), at 2.08 µM; inhibition: at 2 µM, stronger effect = higher value, 0% TNFa-plus-vehicle, 100% no-TNFa wells.
The nature of assay [2]: inhibitors of mutant huntingtin aggregation, primary screen, imaging, exon1htt(103Q)mCFP cells, high-content imaging (AID 483;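 active means visual image review flags a hit and inhibition of aggregation exceeds 20%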;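 further: compound exposure lasted 3 days before fixation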;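 on nuclei count: percent of the per-plate median nuclei count of sample wells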). To be noted: exon1htt(103Q)mCFP cell line, aggregate imaging, at 2 µM; inhibition of aggregation: stronger effect = higher value; nuclei count: measured here: cell count, toxicity.
The nature of assay [3]: inhibitors of E-selectin induction by TNFa, primary screen, imaging, HUVEC, immunofluorescence, MLSMR starter and 10KST1 sets (AID 487;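 active means visually confirmed hit in the image check and inhibition above 20%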;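 on inhibition: signal is fraction of cell area covered by stained E-selectin grains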;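 on nuclei count: 100% = median nuclei count of all wells on the same plate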). To be noted: HUVEC TNFalpha-induced E-selectin immunofluorescence imaging, at 2 µM; inhibition: stronger effect = higher value; nuclei count: measured here: cell number, toxicity.
The nature of assay [4]: DUSP6 inhibitors restoring Erk phosphorylation by chemical complementation, primary imaging in DUSP6-transfected HeLa (AID 609;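 active means compounds giving at least 50% inhibition in the cell-based MKP-3 phosphatase rescue imaging test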;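 on inhibition: phospho-Erk level distribution per well compared with pooled transfected vehicle control wells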). The following applies: HeLa MKP-3 transfected, phospho-Erk imaging KS statistic, at 10 µM, cells stimulated with TPA for 15 min.
For assay [5], the target named is Dual specificity protein phosphatase 6 (Homo sapiens) (UniProt Q16828). Described as above. To be noted: HeLa MKP-3 transfected, phospho-Erk imaging KS statistic; at 10 µM; stronger effect = higher value; cells stimulated with TPA for 15 min.
Chain of Dual specificity protein phosphatase 6 (Homo sapiens) (Q16828 whole entry, looked up): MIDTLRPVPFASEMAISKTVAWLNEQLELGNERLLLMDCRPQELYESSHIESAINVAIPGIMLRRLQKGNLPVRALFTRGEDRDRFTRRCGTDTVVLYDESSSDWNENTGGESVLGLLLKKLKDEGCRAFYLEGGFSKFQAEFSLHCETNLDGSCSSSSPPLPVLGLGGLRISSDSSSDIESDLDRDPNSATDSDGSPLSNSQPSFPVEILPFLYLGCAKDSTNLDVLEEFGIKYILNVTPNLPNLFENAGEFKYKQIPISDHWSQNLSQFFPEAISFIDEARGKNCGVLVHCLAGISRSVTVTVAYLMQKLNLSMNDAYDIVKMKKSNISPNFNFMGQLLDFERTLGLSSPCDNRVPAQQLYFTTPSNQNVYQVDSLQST
Assay [6] has as its target Voltage-gated potassium channel subunit beta-2 (Rattus norvegicus) (UniProt P62483). Put plainly: KvBeta enzyme negative modulators, primary screen, biochemical, NADPH fluorescence (AID 622;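 active means fluorescence slope higher than the sample average by over 3 SD, cut at about -0.22 in these data, passing the limit was not always enough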;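 further: slope of raw intensity against log time taken from 70 to 1610 s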). The following applies: recombinant KvBeta, 4-cyanobenzaldehyde reduction, at 10 µM, stronger effect = higher value.
For assay [7] the target is unchanged. Put plainly: KvBeta positive modulators, primary screen, biochemical, NADPH fluorescence (AID 623;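 active means NADPH fluorescence slope more negative than the mean of all samples by about 3 SD, 99.7% confidence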;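 further: fluorescence intensity change per second fitted from 20 to 320 s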). To be noted: Recombinant KvBeta, NADPH fluorescence decrease slope, 10 min; at 10 µM; stronger effect = lower value.
In assay [8] the target is Alpha-2C adrenergic receptor (Homo sapiens) (UniProt P18825). In words: modulators of alpha2C/GIRK thallium flux, primary screen, cell-based, HEK293 alpha2C/GIRK1/2 (AID 624;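 active means fluorescence slope after compound addition differing from the mean of all screened samples at 99.7% confidence, in either direction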;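 further: slope of fluorescence ratio to pre-addition baseline per second over 15 to 24 s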). The following applies: thallium flux BTC fluorescence, at 10 µM, actives lie on both sides.
Chain of Alpha-2C adrenergic receptor (Homo sapiens) (P18825 whole entry, looked up): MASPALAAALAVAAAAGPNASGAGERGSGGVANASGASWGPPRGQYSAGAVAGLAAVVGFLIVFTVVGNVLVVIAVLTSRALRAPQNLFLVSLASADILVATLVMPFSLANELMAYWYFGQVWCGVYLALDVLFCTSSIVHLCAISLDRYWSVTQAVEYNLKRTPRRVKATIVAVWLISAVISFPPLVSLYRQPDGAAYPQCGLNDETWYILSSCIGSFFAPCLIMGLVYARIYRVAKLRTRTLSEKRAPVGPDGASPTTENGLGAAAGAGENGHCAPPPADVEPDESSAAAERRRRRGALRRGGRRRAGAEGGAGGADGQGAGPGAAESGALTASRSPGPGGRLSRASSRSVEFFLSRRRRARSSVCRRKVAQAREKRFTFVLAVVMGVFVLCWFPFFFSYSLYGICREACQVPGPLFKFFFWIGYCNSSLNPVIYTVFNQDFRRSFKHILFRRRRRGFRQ
Assay [9] can be described thus: inhibitors of larval lipid processing in zebrafish, primary screen, whole organism, PED6 fluorescence, gall bladder and intestine (AID 686;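 active means a full or partial loss of lipid-probe fluorescence in the fish gall bladder, intestine or both, judged by eye; inactive means no fluorescence loss, or compound toxic to the fish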;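 further: larvae 5 to 7 days old with five fish per well; signal comes from phospholipase A2 cleavage of quenched PED6 carried via bile; overnight exposure to compound and PED6 before scoring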). The following applies: Zebrafish larvae PED6 lipid processing, fluorescence scoring; screened at 20 µM (by protocol).
Assay [10] can be described thus: inhibitors of Chlamydomonas gravitaxis, primary screen, whole organism, Chlamydomonas reinhardtii, WT vs cilia-less mutant, absorbance, 96-well (AID 463189;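 active means inhibition at or above 50% relative to wild type and mutant plate controls; inactive means inhibition below 50%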;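 further: 0% = wild type cc124 cells in DMSO and 100% = ciliumless bld1 mutant cells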). To be noted: OD600 absorbance, 2 days, at 10 µM, stronger effect = higher value.
Assay [11] is described as follows: inhibitors of Sendai virus-induced IRF3 signaling, primary screen, TLR/RLR signaling modifier project, cell-based, Sendai virus stimulus, luciferase, 10K MLSCN set (AID 602276;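 active means inhibition at or above 50% at 10 µM; inactive means inhibition below 50%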;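 further: firefly luciferase from ISG56 promoter only with Renilla not read in this screen; 0% = Sendai virus plus DMSO and 100% = medium plus DMSO without virus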). To be noted: HEK293 RL24 IRF3 luciferase reporter, at 10 µM, stronger effect = higher value. In general terms: A reporter such as luciferase makes a cellular process visible.
The nature of assay [12]: inhibitors of poly I:C-induced TLR3 signaling, primary screen, cell-based, poly I:C stimulus, luciferase, 10K MLSCN set (AID 602277). To be noted: HEK293-TLR3 RL24 IRF3 luciferase reporter, at 10 µM, stronger effect = higher value.
Setting [13] is: measured here: cell density z-score.
Setting [14] is: measured here: nuclear c-Myc green intensity z-score.
Where [15] appears, read: measured here: nuclear pErk red intensity z-score, stronger effect = higher value.

Each structure is given as a SMILES string. Activity calls are given as the source filed them.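 How the source made its calls, unless noted: active means inhibition of the reporter signal at or above 50%; inactive means inhibition below 50%.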

Chain of Voltage-gated potassium channel subunit beta-2 (Rattus norvegicus) (P62483 whole entry, looked up): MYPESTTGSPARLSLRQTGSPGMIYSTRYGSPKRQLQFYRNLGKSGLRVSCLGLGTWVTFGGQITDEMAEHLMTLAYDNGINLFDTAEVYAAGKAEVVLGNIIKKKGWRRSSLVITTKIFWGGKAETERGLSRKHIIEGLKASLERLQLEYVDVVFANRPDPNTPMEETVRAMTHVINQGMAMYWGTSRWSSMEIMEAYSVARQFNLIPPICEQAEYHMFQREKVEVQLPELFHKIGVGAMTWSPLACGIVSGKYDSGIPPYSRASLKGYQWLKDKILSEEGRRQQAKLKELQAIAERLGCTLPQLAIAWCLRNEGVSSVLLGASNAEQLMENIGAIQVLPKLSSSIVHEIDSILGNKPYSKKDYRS

Turning to `C=CCOc1nc2c(c(=O)n(C)c(=O)n2C)n1Cc1c(Cl)cccc1Cl`, the cell count in assay [1] worked out at 556. Besides, the inhibition (commonly the relative decrease from the control value, in per cent) is -2.9% (inactive) in assay [1]; 14% (inactive) in assay [3]; -4.7% (inactive) in assay [5]; -9.21% (inactive) in [10]; 11.4% (inactive) in assay [11]; 16% (inactive) in [12]. Also, the inhibition of aggregation in assay [2] is -47.7% (inactive). In addition, the values for the nuclei count in assay [2] and in [3] were 115% and 113%, respectively. Moreover, the z-score in assay [4] (setting [13]) was -0.686; in assay [4] (setting [14]), 2.36; in [4] (setting [15]), -0.556. Also, the fluorescence slope in [6] is -0.502 (inactive). In [7], the NADPH fluorescence slope was -0.000118 (inactive). The slope in assay [8] is 0.00485 (inactive). Moreover, the molecule was classed as inactive in assay [9].

On to `O=C(O)CCCc1ccccc1`, for which the cell count in assay [1] is 647. The inhibition is 0.8% (inactive) in assay [1]; -27.5% (inactive) in assay [3]; 8% (inactive) in assay [5]; -5.1% (inactive) in [10]; -1.93% (inactive) in assay [11]; 7.07% (inactive) in assay [12]. For the same molecule, the inhibition of aggregation in assay [2] was -15.5% (inactive). Besides, the nuclei count in [2] was found to be 106%; in assay [3], 112%. For the same molecule, the z-score was 0.592 in [4] (setting [13]), -1.18 in [4] (setting [14]) and -0.707 in [4] (setting [15]). Further, the fluorescence slope in assay [6] was -0.549 (inactive). Moreover, the NADPH fluorescence slope in assay [7] was -3.8e-05 (inactive). Also, the slope in [8] was 0.0053 (inactive). For the same molecule, the molecule was classed as inactive in [9].

With `COC(=O)c1cc(Br)c(=O)n(CCc2ccc(F)cc2)c1`, in assay [1], the cell count was found to be 595. The inhibition in assay [1] was -7.1% (inactive); in assay [3] it was 6.1% (inactive); in assay [5], 1.9e-07% (inactive); in [10], -7.76% (inactive); in assay [11], 4.86% (inactive); in assay [12] it was 5.55% (inactive). Also, in assay [2], the inhibition of aggregation was -4.6% (inactive). The nuclei count in assay [2] was found to be 93.4%; in assay [3], 151%. Moreover, the z-score in assay [4] (setting [13]) is -0.681; in assay [4] (setting [14]), 0.872; in assay [4] (setting [15]), 1.23. Moreover, the fluorescence slope in assay [6] is -0.324 (inactive). Moreover, in [7], the NADPH fluorescence slope is -5.7e-05 (inactive). Moreover, the slope in assay [8] is 0.00485 (inactive). In assay [9], the outcome was “active; no signal in intestine only”.

Take `CC(O)Cn1cnc2c1c(=O)n(C)c(=O)n2C` (stereo not given): the cell count in assay [1] turned out to be 541. Also, the inhibition was -7% (inactive) in assay [1]; -13.1% (inactive) in assay [3]; 15.3% (inactive) in assay [5]; 23.2% (inactive) in assay [10]; 12% (inactive) in [11]; 29.4% (inactive) in assay [12]. Moreover, the inhibition of aggregation in assay [2] is 11.8% (inactive). Moreover, the results for the nuclei count in assay [2] and in assay [3] were 99.1% and 128%, respectively. In addition, the z-score in [4] (setting [13]) was 1.09; in assay [4] (setting [14]), -0.569; in assay [4] (setting [15]), -0.416. Besides, the fluorescence slope in assay [6] was -0.45 (inactive). Moreover, in assay [7], the NADPH fluorescence slope was -7.7e-05 (inactive). Moreover, in assay [8], the slope was 0.00504 (inactive). The call in assay [9] was inactive.

Regarding `Oc1c(Cl)cc(Cl)cc1CNc1ccc(Br)cn1`, the cell count in assay [1] worked out at 580. The inhibition in [1] is -1.3% (inactive); in [3], -9.9% (inactive); in assay [5] it was -3.5% (inactive); in assay [10], -5.67% (inactive); in assay [11], 17% (inactive); in assay [12] it was 20.5% (inactive). Moreover, the inhibition of aggregation in [2] was -20.5% (inactive). For the same molecule, the nuclei count in [2] was 108%; in assay [3], 102%. Further, the z-score in assay [4] (setting [13]) is -1.08; in assay [4] (setting [14]), 0.507; in assay [4] (setting [15]) it was -0.618. The fluorescence slope in assay [6] was -0.357 (inactive). In addition, the NADPH fluorescence slope in assay [7] is 1.5e-05 (inactive). The slope in assay [8] is 0.00449 (inactive). Moreover, in assay [9], the call was inactive.
